Results taken from PubChem BioAssay (Tox21).
Records with an inconclusive call do not appear. Active and inactive are the calls of the source. Unless noted, calls follow the shape of the dose curve; as a rule, active = well fitted curve in the direction sought with a large enough effect in the repeat runs; inconclusive = weak or mixed curves; inactive = no such curve, though single readings can be large; an effect the other way counts as inactive or inconclusive.

Key:
[1] = qHTS RealTime-Glo MT Cell Viability Assay in HepG2 cells - 16 hour (AID 1224885); also: nearly all actives have a fitted effect of over 50% in size
Procedure, shortened: (§1)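 Cells + NanoLuc/prosubstrate dispensed (600 cells/well) → 5 h at 37 C/5% CO2 → compounds in DMSO transferred → 40 h incubation at 37 C, luminescence read at 0, 8, 16, 24, 32, 40 h.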

[2] = qHTS RealTime-Glo MT Cell Viability Assay in HEK293 cells - 24 hour (AID 1224886); also: nearly all actives have a fitted effect of over 50% in size; also: potency is read from the fitted curve at half-maximal effect; as to activity change, negative = cytotoxicity: top concentration of the series differs between compounds
Procedure, shortened: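 Tox21 10K qHTS, HEK293, 600 cells/well, RealTime-Glo reagent co-dispensed with cells; 5 h preincubation, compound by pintool, 37 C, luminescence at 0–40 h.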

[3] = qHTS RealTime-Glo MT Cell Viability Assay in HEK293 cells - 8 hour (AID 1224887); also: top concentration of the series differs between compounds; nearly all actives have a fitted effect of over 50% in size
Procedure, shortened: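 600 cells/well were plated with the nonlytic NanoLuc/prosubstrate reagent, pre-incubated 5 h, then given 23 nL of compound in DMSO. Incubation at 37 C for 40 h, with luminescence from viable-cell-reduced substrate read repeatedly from 0 h.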

[4] = A CellTox Green Cytotoxicity Assay to monitor cytotoxicity in HEK293 cells - 16 hour (AID 1224888); also: nearly all actives have a fitted effect of over 35% in size
Procedure, shortened: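 HEK293 cells, 600/well, were preincubated 5 hours and then exposed to compounds at 37 C for up to 40 hours. A cell-impermeant cyanine dye staining dead-cell DNA was read by fluorescence at 0, 8, 16, 24, 32 and 40 h time points.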

[5] = qHTS RealTime-Glo MT Cell Viability Assay in HepG2 cells - 0 hour (AID 1224889); also: nearly all actives have a fitted effect of over 50% in size
Procedure, shortened: as §1

[6] = A CellTox Green Cytotoxicity Assay to monitor cytotoxicity in HepG2 cells - 8 hour (AID 1224890); also: nearly all actives have a fitted effect of over 45% in size
Procedure, shortened: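 HepG2 cells, 600/well, preincubated 5 h with CellTox Green dye, then exposed to Tox21 compounds in DMSO at 37 C for up to 40 h. Dead-cell DNA fluorescence read at the indicated time point.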

[7] = qHTS assay to identify small molecule antagonists of the estrogen receptor alpha (ER-alpha) signaling pathway using the BG1 cell line in the presence of 0.1 nM 17-beta-estradiol - cell viability counter screen (AID 1259241); also: nearly all actives have a fitted effect of over 40% in size
Procedure, shortened: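 Viability in VM7Luc4E2 cells after 22 hr compound exposure under 0.1 nM 17beta-estradiol stimulation, by CellTiter-Fluor.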

[8] = qHTS assay to identify small molecule antagonists of the androgen receptor (AR) signaling pathway using the MDA cell line in the presence of 0.5 nM R1881 - cell viability counter screen (AID 1259242); also: nearly all actives have a fitted effect of over 45% in size
Procedure, shortened: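 MDA-kb2 cells (MMTV-luciferase, AR/GR responsive) were treated with compounds plus 0.5 nM R1881 (final) for 16 hr at 37C, 0% CO2. Viability was then read in the same wells as live-cell protease fluorescence (CellTiter-Fluor, 30 min).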

[9] = target: Androgen receptor (Homo sapiens) (UniProt P10275); assay: qHTS assay to identify small molecule antagonists of the androgen receptor (AR) signaling pathway using the MDA cell line in the presence of 0.5 nM R1881 (AID 1259243); also: nearly all actives have a fitted effect of over 50% in size; also: potency is read from the fitted curve at half-maximal effect
Procedure, shortened: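 MDA-kb2 cells (MMTV-luciferase, responsive to AR and GR) at 3,000/well, rested 5 h at 37C, 0% CO2, then given compounds plus 0.5 nM R1881 (final) for 16 hr. Luciferase read with ONE-Glo after 30 min at room temperature.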

[10] = target: Estrogen receptor (Homo sapiens) (UniProt P03372); assay: qHTS assay to identify small molecule antagonists of the estrogen receptor alpha (ER-alpha) signaling pathway using the BG1 cell line in the presence of 0.1 nM 17-beta-estradiol (AID 1259244); also: nearly all actives have a fitted effect of over 50% in size
Procedure, shortened: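 VM7Luc4E2 cells (endogenous full-length ER-alpha, 4×ERE-luciferase), kept 5 days in phenol red-free, charcoal-stripped FBS medium; 4,000 cells/well. Compounds added with 0.1 nM (final) 17beta-estradiol, 22 hr at 37C; luminescence read with ONE-Glo after 30 min.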

[11] = qHTS assay to identify small molecule HDAC inhibitors (AID 1259364); also: nearly all actives have a fitted effect of over 45% in size; also: potency is read from the fitted curve at half-maximal effect; as to activity change, negative = inhibition: top concentration of the series differs between compounds
Procedure, shortened: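 Wild-type HCT-116 cells, plated overnight at 37 C, exposed to compounds 2 hr at 37 C; luminogenic HDAC-Glo substrate then added 30 min at room temperature. Luminescence reports relative endogenous class I/II HDAC activity.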

[12] = qHTS assay to identify small molecule HDAC inhibitors - cell viability counter screen (AID 1259365)
Procedure, shortened: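 Cytotoxicity was gauged in wild-type HCT-116 cells after a brief 2hr treatment with DMSO-dissolved compounds at 37C and 5% CO2, using CellTiter-Glo luminescence developed for 30min at room temperature.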

[13] = qHTS assay to identify small molecule agonists of the sonic hedgehog signaling (Shh) pathway - cell viability counter screen (AID 1259366); also: nearly all actives have a fitted effect of over 50% in size; also: potency is read from the fitted curve at half-maximal effect
Procedure, shortened: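 Stable Gli1-Luc NIH/3T3 clone, 2,000 cells/well. Compound exposure 24hr at 37C. Read-out: CellTiter-Fluor fluorescence.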

[14] = qHTS assay to identify small molecule antagonists of the sonic hedgehog signaling (Shh) pathway - cell viability counter screen (AID 1259367); also: nearly all actives have a fitted effect of over 55% in size; also: potency is read from the fitted curve at half-maximal effect
Procedure, shortened: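 NIH/3T3-derived Gli1-Luc reporter cells (2,000 per well) rested 4 hr at 37 C, then received DMSO compounds plus conditioned medium. After 23 hr of treatment, CellTiter-Fluor was added for 1 hr at 37C and fluorescence read.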

[15] = qHTS assay to identify small molecule antagonists of the sonic hedgehog signaling (Shh) pathway (AID 1259369; calls by dose curve; also: nearly all actives have a fitted effect of over 45% in size; also: potency is read from the fitted curve at half-maximal effect)
Procedure, shortened: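 NIH/3T3-derived Gli1-Luc reporter cells plated 4 h, dosed with compound, then stimulated with conditioned medium for 24 h at 37 C. Firefly luciferase luminescence read after 30 min with detection reagent at room temperature.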

[16] = qHTS assay to identify small molecule agonists of the androgen receptor (AR) signaling pathway in the presence of an antagonist - cell viability counter screen (AID 1259379);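 also: MDA-kb2 human breast cancer cells carrying an MMTV luciferase reporter; series mostly up to about 92 µM; nearly all actives have a fitted effect of over 25% in size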
Procedure, shortened: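 MDA-kb2 cells (MMTV-luciferase, AR/GR), 3,000/well, 5 h attachment, then 3.0 µM nilutamide (final) and compounds at 15 concentrations. Viability by CellTiter-Fluor fluorescence after 16 h at 37 °C, 0% CO2, in the reporter wells.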

[17] = target: Estrogen receptor beta (Homo sapiens) (UniProt Q92731); assay: qHTS assay to identify small molecule antagonists of the estrogen receptor beta (ER-beta) signaling pathway (AID 1259378; active = well fitted inhibition curve with a large enough effect in the signal ratio in the repeat runs, not every such curve was filed as active; the % refers to the signal ratio)
Procedure, shortened: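 ER-beta-UAS-bla HEK293T (GripTite) cells in 2% charcoal-stripped FBS medium were preincubated 6 hr at 37C, dosed with compound, then stimulated with 1 nM E2 (final) for 16 hr; beta-lactamase reporter read by B/G FRET fluorescence after 2 hr substrate loading.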

[18] = qHTS assay to identify small molecule agonists of the sonic hedgehog signaling (Shh) pathway (AID 1259368; calls by dose curve;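 also: NIH/3T3-derived 3T3Gli1-Luc cells carrying a stable Gli1-driven firefly luciferase reporter; series mostly up to about 92 µM; nearly all actives have a fitted effect of over 15% in size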)
Procedure, shortened: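 NIH/3T3-derived 3T3Gli1-Luc cells with stably integrated Gli1-driven firefly luciferase, 2,000 cells/well, compounds added after 4 hr. Incubated 24 hr at 37C, 5% CO2; luminescence read after 30 min with luciferase reagent at room temperature.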

[19] = target: Estrogen receptor beta (Homo sapiens) (UniProt Q92731); assay: qHTS assay to identify small molecule agonists of the estrogen receptor beta (ER-beta) signaling pathway (AID 1259377; active = well fitted activation curve with a large enough effect in the signal ratio in the repeat runs, not every such curve was filed as active; the % refers to the signal ratio)
Procedure, shortened: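 Measured by fluorescence intensity from a B/G FRET beta-lactamase substrate (2 h, room temperature) in ER-beta-UAS-bla HEK293T cells treated with DMSO-dissolved compounds for 16 hr at 37C and 5% CO2.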

[20] = qHTS assay to identify small molecule phospholipidosis (PLD) inducers (AID 1259344; active = well fitted curve in the direction sought with a large enough effect; an effect the other way counts as inactive or inconclusive)
Procedure, shortened: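 HepG2 cells on collagen I, attached 4 h at 37 C, were co-treated with compound and LipidTOX Red dye for 24 h at 37 C, then fixed with paraformaldehyde plus Hoechst 33342 and imaged by high-content microscopy for phospholipid accumulation.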
% is scaled to controls: 0 for no effect and ±100 for the full control effect.

Chain of Androgen receptor (Homo sapiens) (P10275 whole entry, looked up): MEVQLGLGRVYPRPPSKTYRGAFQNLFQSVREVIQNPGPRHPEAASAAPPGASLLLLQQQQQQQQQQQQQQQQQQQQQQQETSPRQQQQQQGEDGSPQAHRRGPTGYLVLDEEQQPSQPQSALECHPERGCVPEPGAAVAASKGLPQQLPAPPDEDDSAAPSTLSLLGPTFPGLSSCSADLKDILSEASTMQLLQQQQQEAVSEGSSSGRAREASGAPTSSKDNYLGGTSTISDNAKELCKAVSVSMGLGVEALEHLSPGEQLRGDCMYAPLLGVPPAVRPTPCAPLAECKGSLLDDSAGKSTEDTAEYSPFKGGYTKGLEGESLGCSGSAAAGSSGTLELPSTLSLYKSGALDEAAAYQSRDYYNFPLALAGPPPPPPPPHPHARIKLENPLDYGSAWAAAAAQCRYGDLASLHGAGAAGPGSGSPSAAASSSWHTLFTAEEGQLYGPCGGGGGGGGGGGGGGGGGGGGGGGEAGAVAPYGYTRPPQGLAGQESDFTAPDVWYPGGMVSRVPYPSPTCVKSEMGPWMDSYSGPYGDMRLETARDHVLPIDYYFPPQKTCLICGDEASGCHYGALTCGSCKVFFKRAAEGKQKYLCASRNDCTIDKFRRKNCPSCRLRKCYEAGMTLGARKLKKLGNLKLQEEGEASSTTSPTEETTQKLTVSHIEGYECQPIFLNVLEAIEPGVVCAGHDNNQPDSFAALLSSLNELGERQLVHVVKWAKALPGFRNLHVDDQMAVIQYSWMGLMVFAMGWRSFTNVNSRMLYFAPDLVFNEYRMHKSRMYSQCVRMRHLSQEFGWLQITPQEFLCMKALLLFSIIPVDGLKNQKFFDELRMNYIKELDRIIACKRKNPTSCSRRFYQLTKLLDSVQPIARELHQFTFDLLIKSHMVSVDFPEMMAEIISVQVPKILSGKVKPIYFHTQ
Chain of Estrogen receptor (Homo sapiens) (P03372 whole entry, looked up): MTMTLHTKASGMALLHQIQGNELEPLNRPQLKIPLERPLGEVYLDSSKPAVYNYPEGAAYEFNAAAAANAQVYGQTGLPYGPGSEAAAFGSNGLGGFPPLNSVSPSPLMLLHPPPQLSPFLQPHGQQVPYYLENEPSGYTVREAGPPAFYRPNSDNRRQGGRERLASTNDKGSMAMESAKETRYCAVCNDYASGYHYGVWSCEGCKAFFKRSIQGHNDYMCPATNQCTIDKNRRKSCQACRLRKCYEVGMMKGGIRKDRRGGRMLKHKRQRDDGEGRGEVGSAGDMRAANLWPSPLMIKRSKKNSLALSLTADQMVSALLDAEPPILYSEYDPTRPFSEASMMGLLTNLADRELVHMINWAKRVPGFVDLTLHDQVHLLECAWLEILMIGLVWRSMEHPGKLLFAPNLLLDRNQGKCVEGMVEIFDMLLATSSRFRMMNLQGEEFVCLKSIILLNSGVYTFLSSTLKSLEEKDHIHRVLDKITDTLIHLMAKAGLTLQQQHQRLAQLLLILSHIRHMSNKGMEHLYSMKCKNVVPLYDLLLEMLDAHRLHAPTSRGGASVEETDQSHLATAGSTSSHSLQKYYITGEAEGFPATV
Chain of Estrogen receptor beta (Homo sapiens) (Q92731 whole entry, looked up): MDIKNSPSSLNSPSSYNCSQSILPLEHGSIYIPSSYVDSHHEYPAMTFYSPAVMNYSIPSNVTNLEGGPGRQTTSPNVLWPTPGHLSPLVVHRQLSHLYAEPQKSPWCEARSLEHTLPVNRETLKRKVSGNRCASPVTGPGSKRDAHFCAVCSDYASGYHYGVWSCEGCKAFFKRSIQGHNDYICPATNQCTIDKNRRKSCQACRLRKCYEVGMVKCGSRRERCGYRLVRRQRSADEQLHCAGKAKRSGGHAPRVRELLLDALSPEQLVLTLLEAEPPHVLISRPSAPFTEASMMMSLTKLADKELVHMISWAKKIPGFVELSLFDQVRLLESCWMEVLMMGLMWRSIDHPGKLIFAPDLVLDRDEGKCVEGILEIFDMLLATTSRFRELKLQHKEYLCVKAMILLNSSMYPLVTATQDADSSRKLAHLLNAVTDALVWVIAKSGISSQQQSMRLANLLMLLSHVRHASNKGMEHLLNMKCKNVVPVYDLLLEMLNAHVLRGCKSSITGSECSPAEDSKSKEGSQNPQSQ

C/C(=N\[Si](C)(C)C)O[Si](C)(C)C
inactive: Potency [1] | Potency [2] | Potency [3] | Potency [4] | Potency [5] | Potency [6] | Potency [7] | Potency [8] | Potency [9] | Potency [10] | Potency [11] | Potency [12] | Potency [13] | Potency [14] | Potency [15] | Potency [16]

Cc1c[nH]c(=O)[nH]c1=O
inactive: Potency [1] | Potency [2] | Potency [3] | Potency [4] | Potency [5] | Potency [6] | Potency [7] | Potency [8] | Potency [9] | Potency [10] | Potency [12] | Potency [13] | Potency [14] | Potency [15] | Potency [17] | Potency [16]

Brc1cc(Br)cc(Br)c1
inactive: Potency [1] | Potency [2] | Potency [3] | Potency [4] | Potency [5] | Potency [6] | Potency [7] | Potency [8] | Potency [9] | Potency [10] | Potency [11] | Potency [12] | Potency [13] | Potency [14] | Potency [18] | Potency [16]

CCN(CCC#N)c1ccc(N=Nc2ccc([N+](=O)[O-])cc2)cc1
inactive: Potency [1] | Potency [2] | Potency [3] | Potency [4] | Potency [5] | Potency [6] | Potency [7] | Potency [8] | Potency [9] | Potency [13] | Potency [14] | Potency [18] | Potency [15] | outcome [19] | Potency [17] | Potency [16]
active: Potency [11] 15400 nM

Nc1ccc(Cl)c([N+](=O)[O-])c1
active: Potency [9] 24300 nM
inactive: Potency [1] | Potency [2] | Potency [3] | Potency [4] | Potency [5] | Potency [6] | Potency [7] | Potency [8] | Potency [11] | Potency [12] | Potency [18] | Potency [16]

CCCC(C)C=O (stereo not given)
inactive: Potency [1] | Potency [2] | Potency [3] | Potency [4] | Potency [5] | Potency [6] | Potency [7] | Potency [8] | Potency [10] | Potency [11] | Potency [12] | Potency [13] | Potency [14] | Potency [18] | Potency [15] | Potency [17] | Potency [16]

CN1CC[C@H](c2c(O)cc(O)c3c(=O)cc(-c4ccccc4Cl)oc23)[C@H](O)C1
inactive: Potency [1] | Potency [3] | Potency [4] | Potency [5] | Potency [6] | Potency [7] | Potency [8] | Potency [20] | Potency [11] | Potency [12] | Potency [18] | outcome [19] | Potency [16]
active: Potency [2] 151 nM | Potency [9] 94.4 nM | Potency [13] 376 nM | Potency [14] 298 nM | Potency [15] 47.3 nM

C=C(C)CCO
inactive: Potency [1] | Potency [2] | Potency [3] | Potency [4] | Potency [5] | Potency [6] | Potency [7] | Potency [8] | Potency [9] | Potency [10] | Potency [11] | Potency [12] | Potency [13] | Potency [14] | Potency [18] | Potency [16]

CCc1cccc(CC)c1
inactive: Potency [1] | Potency [2] | Potency [3] | Potency [4] | Potency [5] | Potency [6] | Potency [7] | Potency [8] | Potency [9] | Potency [10] | Potency [11] | Potency [12] | Potency [13] | Potency [14] | Potency [18] | Potency [15] | outcome [19] | Potency [17] | Potency [16]

Nc1c(Br)cc([N+](=O)[O-])cc1Br
inactive: Potency [1] | Potency [2] | Potency [3] | Potency [4] | Potency [5] | Potency [6] | Potency [7] | Potency [8] | Potency [10] | Potency [11] | Potency [12] | Potency [13] | Potency [14] | Potency [18] | Potency [15] | Potency [17] | Potency [16]

Oc1ccc2c(c1)CCC2
inactive: Potency [1] | Potency [2] | Potency [3] | Potency [4] | Potency [5] | Potency [6] | Potency [7] | Potency [8] | Potency [9] | Potency [10] | Potency [12] | Potency [13] | Potency [14] | Potency [18] | Potency [17] | Potency [16]

C=CC(=O)OCCOC1C2CCC1C1CC=CC12 (stereo not given)
inactive: activity change, negative = cytotoxic [1] 0.672% [at 15.8 µM] | activity change, negative = cytotoxicity [2] -2.24% [at 15.8 µM] | activity change, negative = cytotoxicity [3] -0.849% [at 15.8 µM] | activity change [4] -0.617% [at 15.8 µM, stronger effect = higher value] | activity change, negative = cytotoxicity [5] 5.34% [at 15.8 µM] | cytotoxicity increase [6] -9.41% [at 15.8 µM] | activity change, negative = cytotoxicity [7] 0.54% [at 19 µM] | viability change, negative = cytotoxic [8] 0.35% [at 19 µM] | activity, negative = inhibition [9] -0.369% [at 19 µM] | activity change, negative = inhibition [10] 2.43% [at 19 µM] | activity change, negative = inhibition [11] 5.48% [at 19 µM] | activity change, negative = cytotoxicity [12] 3.58% [at 19 µM] | viability change, negative = cytotoxic [13] 9.3% [at 19 µM] | viability change, negative = cytotoxic [14] 5.82% [at 19 µM] | activity change, negative = inhibition [15] 6.04% [at 19 µM] | activity change, negative = cytotoxicity [16] -6.73% [at 19 µM]

[Cl][Sc]([Cl])[Cl]
inactive: Potency [1] | Potency [2] | Potency [3] | Potency [4] | Potency [5] | Potency [6] | Potency [7] | Potency [8] | Potency [9] | Potency [10] | Potency [11] | Potency [12] | Potency [14] | Potency [18] | Potency [15] | Potency [16]

C=CC(C)(C)O
inactive: Potency [1] | Potency [2] | Potency [3] | Potency [4] | Potency [5] | Potency [6] | Potency [7] | Potency [8] | Potency [9] | Potency [10] | Potency [11] | Potency [12] | Potency [13] | Potency [14] | Potency [18] | Potency [15] | outcome [19] | Potency [17] | Potency [16]

Cc1ccc2n[nH]nc2c1
inactive: Potency [1] | Potency [2] | Potency [3] | Potency [4] | Potency [5] | Potency [6] | Potency [7] | Potency [8] | Potency [10] | Potency [11] | Potency [12] | Potency [13] | Potency [14] | Potency [18] | Potency [15] | outcome [19] | Potency [17] | Potency [16]
